# Reference: paper PMC7862700, “An all-to-all approach to the identification of sequence-specific readers for epigenetic DNA modifications on cytosine”
# What was measured:
# Assay in all cases: DAPPL (digital affinity profiling via proximity ligation, sequencing); 10 mM Tris-HCl pH 7.5, 50 mM NaCl, 1 mM DTT, 4% glycerol, room temperature, 30 min; GST-TFs on glutathione beads, 16-mer random dsDNA library, 0.1% formaldehyde crosslink after washing; high values mean tight binding
# [1] = molecular target: T1, FLI1 (Homo sapiens, UniProt Q01543 1-452); conditions: protein: recombinant; tags: N-terminal GST; dsDNA, one strand shown
# T1 sequence: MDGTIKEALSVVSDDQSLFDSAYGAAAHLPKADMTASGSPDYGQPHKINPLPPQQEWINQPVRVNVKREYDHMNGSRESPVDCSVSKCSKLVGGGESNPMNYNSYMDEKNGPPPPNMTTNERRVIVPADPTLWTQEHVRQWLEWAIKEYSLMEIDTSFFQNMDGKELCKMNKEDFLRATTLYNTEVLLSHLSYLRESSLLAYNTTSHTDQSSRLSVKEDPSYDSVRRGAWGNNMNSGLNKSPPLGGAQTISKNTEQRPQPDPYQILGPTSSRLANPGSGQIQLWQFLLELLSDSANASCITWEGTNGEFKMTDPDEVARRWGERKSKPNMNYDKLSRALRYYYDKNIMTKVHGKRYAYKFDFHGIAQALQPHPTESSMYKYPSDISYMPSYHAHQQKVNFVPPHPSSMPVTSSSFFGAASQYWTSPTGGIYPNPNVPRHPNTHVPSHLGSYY
# Summary of the method: (§1)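 A tag-only sample was pooled with DNA-barcoded human transcription factors that had been expressed in yeast as GST fusions and captured on glutathione beads. The pools were incubated for 30 min at room temperature with 200 nmole of a random double-stranded 16-mer DNA library in Tris/NaCl/DTT/glycerol buffer, then washed, crosslinked with 0.1% formaldehyde, proximity-ligated (BsaI/T4 ligase, 1 h, 37 °C), PCR-amplified and sequenced on an Illumina NextSeq500. Binding signal is each hexamer's read frequency for a factor divided by its frequency for the tag-only sample.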
# [2] = molecular target: T2, ELK1 (Homo sapiens, UniProt P19419 1-428); conditions: protein: recombinant; tags: N-terminal GST; dsDNA, one strand shown
# T2 sequence: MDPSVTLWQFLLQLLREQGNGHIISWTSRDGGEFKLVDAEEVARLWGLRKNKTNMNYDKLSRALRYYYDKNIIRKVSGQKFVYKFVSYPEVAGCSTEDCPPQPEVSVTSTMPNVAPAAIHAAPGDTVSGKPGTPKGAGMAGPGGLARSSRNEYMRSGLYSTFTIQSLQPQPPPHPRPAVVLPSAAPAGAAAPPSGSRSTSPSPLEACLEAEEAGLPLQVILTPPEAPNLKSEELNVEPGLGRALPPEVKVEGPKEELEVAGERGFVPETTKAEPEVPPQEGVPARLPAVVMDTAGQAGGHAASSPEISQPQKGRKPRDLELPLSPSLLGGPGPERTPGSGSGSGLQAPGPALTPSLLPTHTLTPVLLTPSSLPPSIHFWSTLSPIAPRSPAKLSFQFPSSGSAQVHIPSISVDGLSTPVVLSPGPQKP
# Summary of the method: as §1
# [3] = molecular target: T3, GABPA (Homo sapiens, UniProt Q06546 1-454); conditions: protein: recombinant; tags: N-terminal GST; dsDNA, one strand shown
# T3 sequence: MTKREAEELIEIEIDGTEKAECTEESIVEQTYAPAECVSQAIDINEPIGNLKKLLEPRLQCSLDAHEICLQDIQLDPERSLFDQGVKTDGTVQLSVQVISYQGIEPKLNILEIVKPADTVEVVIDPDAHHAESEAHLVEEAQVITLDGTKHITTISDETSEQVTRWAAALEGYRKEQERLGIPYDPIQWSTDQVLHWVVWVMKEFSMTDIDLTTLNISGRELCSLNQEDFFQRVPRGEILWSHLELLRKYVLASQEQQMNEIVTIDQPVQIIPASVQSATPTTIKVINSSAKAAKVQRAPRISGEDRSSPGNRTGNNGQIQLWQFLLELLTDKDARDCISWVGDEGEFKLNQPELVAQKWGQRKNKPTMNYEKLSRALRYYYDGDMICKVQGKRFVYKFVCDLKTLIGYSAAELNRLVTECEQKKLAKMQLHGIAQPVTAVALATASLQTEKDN
# Summary of the method: as §1
# [4] = molecular target: T4, ERG (Homo sapiens, UniProt P11308 1-479); conditions: protein: recombinant; tags: N-terminal GST; dsDNA, one strand shown
# T4 sequence: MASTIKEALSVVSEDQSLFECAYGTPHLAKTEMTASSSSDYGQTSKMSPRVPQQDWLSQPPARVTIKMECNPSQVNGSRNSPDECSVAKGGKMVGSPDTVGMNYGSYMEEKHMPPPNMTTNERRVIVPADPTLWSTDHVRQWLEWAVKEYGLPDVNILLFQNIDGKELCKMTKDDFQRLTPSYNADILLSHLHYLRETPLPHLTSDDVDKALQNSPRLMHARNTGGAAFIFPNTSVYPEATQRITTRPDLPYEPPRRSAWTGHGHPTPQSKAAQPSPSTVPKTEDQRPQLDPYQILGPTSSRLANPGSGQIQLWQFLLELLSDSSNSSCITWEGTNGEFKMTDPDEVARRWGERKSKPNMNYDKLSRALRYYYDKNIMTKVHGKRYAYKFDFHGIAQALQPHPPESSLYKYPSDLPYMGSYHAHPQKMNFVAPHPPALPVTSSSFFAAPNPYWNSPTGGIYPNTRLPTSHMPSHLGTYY
# Summary of the method: as §1
# [5] = molecular target: ELF1 (Homo sapiens, UniProt P32519 1-619); conditions: protein: recombinant; tags: N-terminal GST; dsDNA, one strand shown
# Chain of ELF1 (P32519 whole entry): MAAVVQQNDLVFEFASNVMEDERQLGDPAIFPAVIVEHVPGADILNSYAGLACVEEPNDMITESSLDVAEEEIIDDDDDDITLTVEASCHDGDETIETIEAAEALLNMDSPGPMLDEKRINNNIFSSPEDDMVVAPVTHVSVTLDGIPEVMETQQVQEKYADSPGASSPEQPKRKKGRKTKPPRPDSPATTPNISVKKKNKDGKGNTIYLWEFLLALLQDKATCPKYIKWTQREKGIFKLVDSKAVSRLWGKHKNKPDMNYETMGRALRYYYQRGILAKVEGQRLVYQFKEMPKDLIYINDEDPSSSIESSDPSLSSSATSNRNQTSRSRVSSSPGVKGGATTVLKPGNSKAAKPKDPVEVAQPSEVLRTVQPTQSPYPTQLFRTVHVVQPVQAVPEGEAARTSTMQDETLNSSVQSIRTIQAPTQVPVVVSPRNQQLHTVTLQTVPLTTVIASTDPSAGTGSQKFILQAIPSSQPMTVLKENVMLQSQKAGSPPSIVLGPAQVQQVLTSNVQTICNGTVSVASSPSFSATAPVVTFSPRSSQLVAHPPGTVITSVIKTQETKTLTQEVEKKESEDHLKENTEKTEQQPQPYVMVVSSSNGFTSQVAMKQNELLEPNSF
# Summary of the method: as §1
# [6] = molecular target: T5, EHF (Homo sapiens, UniProt Q9NZC4 1-300); conditions: protein: recombinant; tags: N-terminal GST; dsDNA, one strand shown
# T5 sequence: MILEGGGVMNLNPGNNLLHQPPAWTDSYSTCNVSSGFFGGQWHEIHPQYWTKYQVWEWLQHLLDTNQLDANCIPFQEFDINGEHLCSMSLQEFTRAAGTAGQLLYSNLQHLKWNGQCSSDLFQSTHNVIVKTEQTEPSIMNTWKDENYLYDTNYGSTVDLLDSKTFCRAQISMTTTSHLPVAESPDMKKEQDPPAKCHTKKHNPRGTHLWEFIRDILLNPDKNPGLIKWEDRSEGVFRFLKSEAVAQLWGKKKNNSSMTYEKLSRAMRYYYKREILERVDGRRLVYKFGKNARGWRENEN
# Summary of the method: as §1
# [7] = molecular target: SPI1 (Homo sapiens, UniProt P17947 1-270); conditions: protein: recombinant; tags: N-terminal GST; dsDNA, one strand shown
# Summary of the method: as §1
# [8] = molecular target: SPIB (Homo sapiens, UniProt Q01892 1-262); conditions: protein: recombinant; tags: N-terminal GST; dsDNA, one strand shown
# Chain of SPIB (Q01892 whole entry): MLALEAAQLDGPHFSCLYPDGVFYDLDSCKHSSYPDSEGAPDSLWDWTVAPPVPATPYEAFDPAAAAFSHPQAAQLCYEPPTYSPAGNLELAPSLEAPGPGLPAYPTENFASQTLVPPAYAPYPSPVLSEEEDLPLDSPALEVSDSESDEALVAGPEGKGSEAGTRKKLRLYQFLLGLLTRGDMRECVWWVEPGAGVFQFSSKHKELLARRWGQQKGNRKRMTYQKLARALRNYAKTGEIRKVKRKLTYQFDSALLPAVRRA
# Summary of the method: as §1
# [9] = molecular target: T6, ELK3 (Homo sapiens, UniProt P41970 1-407); conditions: protein: recombinant; tags: N-terminal GST; dsDNA, one strand shown
# T6 sequence: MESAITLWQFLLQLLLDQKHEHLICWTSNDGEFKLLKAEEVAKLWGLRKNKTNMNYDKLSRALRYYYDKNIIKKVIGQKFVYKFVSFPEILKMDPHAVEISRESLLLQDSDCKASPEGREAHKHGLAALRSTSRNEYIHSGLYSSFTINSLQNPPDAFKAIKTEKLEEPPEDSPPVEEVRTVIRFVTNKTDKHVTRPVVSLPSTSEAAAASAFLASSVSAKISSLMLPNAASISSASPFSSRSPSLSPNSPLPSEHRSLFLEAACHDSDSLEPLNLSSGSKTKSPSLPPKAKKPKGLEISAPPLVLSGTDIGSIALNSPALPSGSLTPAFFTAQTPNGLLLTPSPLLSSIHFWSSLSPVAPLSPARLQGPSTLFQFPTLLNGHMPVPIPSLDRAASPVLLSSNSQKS
# Summary of the method: as §1
# [10] = molecular target: T7, FEV (Homo sapiens, UniProt Q99581 1-238); conditions: protein: recombinant; tags: N-terminal GST; dsDNA, one strand shown
# T7 sequence: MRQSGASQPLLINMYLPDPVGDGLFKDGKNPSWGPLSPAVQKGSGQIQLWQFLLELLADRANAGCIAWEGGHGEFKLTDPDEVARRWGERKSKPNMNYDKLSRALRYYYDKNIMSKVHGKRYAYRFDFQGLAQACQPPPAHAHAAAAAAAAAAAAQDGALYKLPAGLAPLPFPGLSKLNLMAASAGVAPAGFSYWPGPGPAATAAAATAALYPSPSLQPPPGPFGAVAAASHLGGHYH
# Summary of the method: as §1
# [11] = molecular target: ETV5 (Homo sapiens, UniProt P41161 1-510); conditions: protein: recombinant; tags: N-terminal GST; dsDNA, one strand shown
# Chain of ETV5 (P41161 whole entry): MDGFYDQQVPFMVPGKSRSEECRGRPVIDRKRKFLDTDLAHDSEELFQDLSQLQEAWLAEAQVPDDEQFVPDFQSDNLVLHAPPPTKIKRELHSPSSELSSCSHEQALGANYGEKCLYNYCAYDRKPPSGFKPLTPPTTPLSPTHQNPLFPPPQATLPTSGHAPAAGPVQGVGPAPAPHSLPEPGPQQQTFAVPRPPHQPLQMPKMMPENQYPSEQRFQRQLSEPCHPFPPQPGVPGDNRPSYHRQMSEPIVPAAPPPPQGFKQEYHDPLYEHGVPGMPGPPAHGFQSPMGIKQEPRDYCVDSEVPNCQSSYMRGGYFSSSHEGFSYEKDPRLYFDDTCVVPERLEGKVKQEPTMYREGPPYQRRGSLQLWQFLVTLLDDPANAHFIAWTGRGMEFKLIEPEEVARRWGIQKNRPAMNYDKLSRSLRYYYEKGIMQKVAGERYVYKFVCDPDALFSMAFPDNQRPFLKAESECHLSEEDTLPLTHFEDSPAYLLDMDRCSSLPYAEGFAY
# Summary of the method: as §1
# [12] = molecular target: HSF1 (Homo sapiens, UniProt Q00613 1-529); conditions: protein: recombinant; tags: N-terminal GST; chain copies: 3; dsDNA, one strand shown
# Chain of HSF1 (Q00613 whole entry): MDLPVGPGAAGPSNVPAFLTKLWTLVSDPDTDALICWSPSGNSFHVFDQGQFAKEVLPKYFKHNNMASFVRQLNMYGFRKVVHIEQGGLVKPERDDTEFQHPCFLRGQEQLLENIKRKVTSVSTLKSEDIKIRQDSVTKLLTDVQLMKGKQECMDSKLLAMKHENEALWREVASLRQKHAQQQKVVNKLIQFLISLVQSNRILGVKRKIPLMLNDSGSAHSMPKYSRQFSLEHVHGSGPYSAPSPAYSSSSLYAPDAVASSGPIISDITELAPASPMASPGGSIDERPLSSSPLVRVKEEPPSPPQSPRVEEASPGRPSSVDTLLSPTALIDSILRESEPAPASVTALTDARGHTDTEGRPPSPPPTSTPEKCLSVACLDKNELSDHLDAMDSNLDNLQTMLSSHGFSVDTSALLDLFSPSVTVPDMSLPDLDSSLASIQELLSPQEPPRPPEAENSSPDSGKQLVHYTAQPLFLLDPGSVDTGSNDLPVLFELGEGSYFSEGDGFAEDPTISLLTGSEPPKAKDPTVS
# Summary of the method: as §1
# [13] = molecular target: T8, SPIC (Homo sapiens, UniProt Q8N5J4 1-248); conditions: protein: recombinant; tags: N-terminal GST; dsDNA, one strand shown
# T8 sequence: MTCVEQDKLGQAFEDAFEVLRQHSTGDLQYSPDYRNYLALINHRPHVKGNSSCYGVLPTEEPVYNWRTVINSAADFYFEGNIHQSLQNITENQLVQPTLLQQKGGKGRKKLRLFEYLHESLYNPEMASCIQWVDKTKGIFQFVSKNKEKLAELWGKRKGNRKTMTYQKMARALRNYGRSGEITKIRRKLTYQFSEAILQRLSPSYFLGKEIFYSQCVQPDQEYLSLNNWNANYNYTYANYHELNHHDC
# Summary of the method: as §1
# [14] = molecular target: ELF4 (Homo sapiens, UniProt Q99607 1-663); conditions: protein: recombinant; tags: N-terminal GST; dsDNA, one strand shown
# Chain of ELF4 (Q99607 whole entry): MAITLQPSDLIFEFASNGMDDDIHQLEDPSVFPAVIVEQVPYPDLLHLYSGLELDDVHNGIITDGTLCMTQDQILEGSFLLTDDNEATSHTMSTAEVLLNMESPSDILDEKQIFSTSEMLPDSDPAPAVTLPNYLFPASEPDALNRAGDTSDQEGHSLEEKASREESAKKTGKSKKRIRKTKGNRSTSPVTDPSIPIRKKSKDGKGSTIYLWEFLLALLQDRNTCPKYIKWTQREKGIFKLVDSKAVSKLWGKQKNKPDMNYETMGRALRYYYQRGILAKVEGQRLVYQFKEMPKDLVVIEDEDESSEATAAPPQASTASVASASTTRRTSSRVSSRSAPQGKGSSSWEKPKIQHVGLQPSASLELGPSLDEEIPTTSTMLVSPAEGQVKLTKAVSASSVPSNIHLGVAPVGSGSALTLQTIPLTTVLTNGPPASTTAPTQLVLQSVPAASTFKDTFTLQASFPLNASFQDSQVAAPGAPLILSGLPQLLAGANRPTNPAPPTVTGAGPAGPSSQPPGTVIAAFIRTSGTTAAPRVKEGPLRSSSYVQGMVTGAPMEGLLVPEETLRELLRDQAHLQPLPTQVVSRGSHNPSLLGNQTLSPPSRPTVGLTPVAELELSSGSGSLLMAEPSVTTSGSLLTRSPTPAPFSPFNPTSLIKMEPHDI
# Summary of the method: as §1
# [15] = molecular target: T9, ETV2 (Homo sapiens, UniProt O00321 1-342); conditions: protein: recombinant; tags: N-terminal GST; dsDNA, one strand shown
# T9 sequence: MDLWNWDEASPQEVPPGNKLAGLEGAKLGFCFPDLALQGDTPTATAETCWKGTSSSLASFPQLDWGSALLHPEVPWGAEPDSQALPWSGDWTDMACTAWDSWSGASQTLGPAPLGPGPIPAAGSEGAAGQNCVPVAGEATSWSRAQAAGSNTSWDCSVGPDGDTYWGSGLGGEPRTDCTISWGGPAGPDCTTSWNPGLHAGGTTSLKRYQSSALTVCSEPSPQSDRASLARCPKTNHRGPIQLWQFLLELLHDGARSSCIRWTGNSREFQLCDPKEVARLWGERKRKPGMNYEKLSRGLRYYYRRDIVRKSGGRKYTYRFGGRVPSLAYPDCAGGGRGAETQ
# Summary of the method: as §1
# [16] = molecular target: T10, ELF3 (Homo sapiens, UniProt P78545 1-371); conditions: protein: recombinant; tags: N-terminal GST; dsDNA, one strand shown
# T10 sequence: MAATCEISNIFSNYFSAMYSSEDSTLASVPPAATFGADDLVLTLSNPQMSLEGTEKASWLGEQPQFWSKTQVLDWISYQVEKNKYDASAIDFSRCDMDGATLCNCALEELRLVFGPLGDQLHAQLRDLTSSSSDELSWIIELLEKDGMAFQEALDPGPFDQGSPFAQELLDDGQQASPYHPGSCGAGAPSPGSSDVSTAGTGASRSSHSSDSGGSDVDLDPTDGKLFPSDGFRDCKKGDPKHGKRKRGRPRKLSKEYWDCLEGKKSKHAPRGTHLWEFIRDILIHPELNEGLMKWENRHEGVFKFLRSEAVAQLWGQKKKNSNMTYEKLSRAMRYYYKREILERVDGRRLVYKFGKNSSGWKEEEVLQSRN
# Summary of the method: as §1
# [17] = molecular target: CRX (Homo sapiens, UniProt O43186 1-299); conditions: protein: recombinant; tags: N-terminal GST; dsDNA, one strand shown
# Chain of CRX (O43186 whole entry): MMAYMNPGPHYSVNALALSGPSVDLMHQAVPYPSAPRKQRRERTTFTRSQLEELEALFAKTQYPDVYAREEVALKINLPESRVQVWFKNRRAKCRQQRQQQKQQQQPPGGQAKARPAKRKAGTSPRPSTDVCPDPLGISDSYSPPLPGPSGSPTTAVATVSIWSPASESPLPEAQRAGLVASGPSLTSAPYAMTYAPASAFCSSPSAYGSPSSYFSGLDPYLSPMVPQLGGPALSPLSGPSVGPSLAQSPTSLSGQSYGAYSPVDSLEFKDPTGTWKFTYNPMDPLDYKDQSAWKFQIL
# Summary of the method: as §1
# [18] = molecular target: ETV1 (Homo sapiens, UniProt P50549 1-477); conditions: protein: recombinant; tags: N-terminal GST; dsDNA, one strand shown
# Chain of ETV1 (P50549 whole entry): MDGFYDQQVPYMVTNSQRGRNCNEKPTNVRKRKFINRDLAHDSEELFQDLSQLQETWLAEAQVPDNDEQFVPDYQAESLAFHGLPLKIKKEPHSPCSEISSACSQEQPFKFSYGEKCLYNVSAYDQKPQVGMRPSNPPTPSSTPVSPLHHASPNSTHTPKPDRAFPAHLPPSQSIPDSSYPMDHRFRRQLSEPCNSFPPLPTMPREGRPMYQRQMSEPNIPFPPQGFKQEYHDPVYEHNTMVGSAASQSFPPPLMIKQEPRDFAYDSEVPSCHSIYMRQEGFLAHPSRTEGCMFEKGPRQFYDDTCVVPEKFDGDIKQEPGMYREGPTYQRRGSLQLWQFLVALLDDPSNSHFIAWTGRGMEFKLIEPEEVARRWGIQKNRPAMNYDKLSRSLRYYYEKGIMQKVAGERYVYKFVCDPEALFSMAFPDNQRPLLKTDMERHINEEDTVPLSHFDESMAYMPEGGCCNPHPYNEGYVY
# Summary of the method: as §1
sequence,measurement,setting,value
ATAAGC,binding signal,[1],"1.02 fold enrichment (6-mer frequency, TF over GST control)"
same,binding signal,[2],"1.09 fold enrichment (6-mer frequency, TF over GST control)"
same,binding signal,[3],"1.11 fold enrichment (6-mer frequency, TF over GST control)"
same,binding signal,[4],"1.08 fold enrichment (6-mer frequency, TF over GST control)"
same,binding signal,[5],"1.1 fold enrichment (6-mer frequency, TF over GST control)"
same,binding signal,[6],"1.05 fold enrichment (6-mer frequency, TF over GST control)"
same,binding signal,[7],"1.01 fold enrichment (6-mer frequency, TF over GST control)"
same,binding signal,[8],"1.11 fold enrichment (6-mer frequency, TF over GST control)"
same,binding signal,[9],"1.05 fold enrichment (6-mer frequency, TF over GST control)"
same,binding signal,[10],"1.02 fold enrichment (6-mer frequency, TF over GST control)"
same,binding signal,[11],"1.11 fold enrichment (6-mer frequency, TF over GST control)"
same,binding signal,[12],"1.67 fold enrichment (6-mer frequency, TF over GST control)"
same,binding signal,[13],"1.08 fold enrichment (6-mer frequency, TF over GST control)"
same,binding signal,[14],"1.11 fold enrichment (6-mer frequency, TF over GST control)"
same,binding signal,[15],"1.07 fold enrichment (6-mer frequency, TF over GST control)"
same,binding signal,[16],"1.12 fold enrichment (6-mer frequency, TF over GST control)"
same,binding signal,[17],"2.4 fold enrichment (6-mer frequency, TF over GST control)"
same,binding signal,[18],"1.11 fold enrichment (6-mer frequency, TF over GST control)"
